Each structure is given as a SMILES string. Results filed as inconclusive are left out. Calls of active or inactive are those of the source. The call rests on the fitted dose curve; in most records, active means well fitted inhibition curve with a large enough effect; inconclusive means small, poorly fitted or top-dose-only effect; inactive means flat fitted curve, though single readings scatter.

In the assay the target is Luciferin 4-monooxygenase (Photinus pyralis) (UniProt P08659). The assay is described as follows: FLuc inhibitory activity for the follow-up compounds in a biochemical assay with 1mM ATP. Particulars: purified P. pyralis luciferase, luminescence; series mostly up to 57.5 µM. The source says: NCGC Assay Overview: Firefly (Photinus pyralis) luciferase is one of the most commonly used transcriptional reporters. It is considered one of the more dynamically responsive reporters - that is, responsive to changes in reporter transcription - as it requires no post-translational modifications and is enzymatically active directly after protein synthesis (Wood, 1998). With no endogenous expression in mammalian cells and without the requirement of external excitation, it offers very little background signal, thus generally providing excellent signal to background for most assays. Previous profiling work to determine the prevalence of compounds that affect FLuc enzymatic activity (PubChem AID 411) identified that ~3% of the MLSMR library (then at ~72K) inhibited FLuc. […] Of the compounds identified in this profile that inhibited FLuc, 151 compounds were selected for further analysis, in an effort to better understand their mode of inhibiting FLuc. The assay described here was to determine the activity of the compounds in a FLuc assay that contained a KM concentration of D-luciferin and a high concentration (1mM) of ATP.
Chain of Luciferin 4-monooxygenase (Photinus pyralis) (P08659 whole entry, looked up): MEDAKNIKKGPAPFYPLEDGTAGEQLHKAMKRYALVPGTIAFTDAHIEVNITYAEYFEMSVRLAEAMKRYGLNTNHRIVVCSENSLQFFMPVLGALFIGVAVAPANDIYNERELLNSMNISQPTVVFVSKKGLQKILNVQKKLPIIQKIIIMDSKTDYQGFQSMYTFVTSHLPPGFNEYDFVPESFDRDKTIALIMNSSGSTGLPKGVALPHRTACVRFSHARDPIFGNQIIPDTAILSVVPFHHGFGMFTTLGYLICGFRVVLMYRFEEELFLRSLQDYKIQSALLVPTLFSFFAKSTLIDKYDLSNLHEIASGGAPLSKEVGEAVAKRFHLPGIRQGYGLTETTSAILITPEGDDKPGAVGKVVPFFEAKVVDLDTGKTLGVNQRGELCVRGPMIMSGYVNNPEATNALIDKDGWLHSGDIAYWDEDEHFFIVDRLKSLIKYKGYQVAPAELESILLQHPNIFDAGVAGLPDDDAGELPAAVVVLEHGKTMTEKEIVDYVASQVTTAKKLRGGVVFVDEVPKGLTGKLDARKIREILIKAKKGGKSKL
NCGC Assay Protocol Summary: Reagents: 50mM Tris acetate, pH 7.5; 10mM Mg acetate; 10uM D-luciferin (Sigma #L9504); 1mM ATP; 0.01% Tween-20; 0.05% BSA; 10nM P. pyralis luciferase (Sigma #L9506) Control compounds used were two known firefly luciferase inhibitors (3-(5-(3-chlorophenyl)-1,2,4-oxadiazol-3-yl)benzoic acid and 5-(2-fluorophenyl)-3-phenyl-1,2,4-oxadiazole), and DMSO. Three microliters containing firefly luciferase substrates in buffer (final concentrations: 50mM Tris acetate, pH 7.5, 10mM Mg acetate, 0.01% Tween-20, 0.05% BSA, 10uM D-luciferin, 1mM ATP) are dispensed into each well of a Greiner white, solid-bottom 1536-well format plate using a flying reagent dispenser (FRD). These assay plates were then treated with 23nL of compound or DMSO using a Kalypsys pin tool, which allows for delivery of a 12-point intraplate titration of each compound to the assay plate (quantitative HTS), with a final compound concentrations ranging from approximately ~60uM to 0.3nM. One microliter of firefly luciferase in […] Tris-acetate buffer was then delivered by FRD to each well for a final enzyme concentration of 10nM. Luciferase activity was then measured using a ViewLux CCD imager (PerkinElmer), with an average exposure time of 2-30 seconds (2X binning, medium/high gain).
As to `Nc1ccc(-c2nc3ccc(N)cc3s2)cc1`, the Potency is 103 nM (active).

For `CCn1c(C)nc2cc(-c3nc4n(n3)Cc3ccccc3-4)ccc21`, the Potency was 32.6 nM (active).

On to `Cc1ccc(S(=O)(=O)N2CCOCC2)cc1C(=O)Nc1ccccc1C(=O)O`, for which the Potency result was “inactive”.

As for `O=C(Nc1ccccc1C(=O)O)c1ccc(NC(=O)C2CCCCC2)cc1`, the Potency is 32600 nM (active).

`O=C(O)c1cccc(NC(=O)c2cccc(S(=O)(=O)N3CCc4ccccc4C3)c2)c1`: the Potency was 18300 nM (active).

As for `COc1ccc(-c2nc3ccccc3s2)cc1O`, the Potency was 25.9 nM (active).

As for `COc1ccc(C(=O)Nc2ccccc2C(=O)Nc2ccc(C(=O)O)cc2)cc1`, the Potency was 18300 nM (active).

For `CCOc1ccc2nc(NC(=O)c3cccnc3)sc2c1`, the Potency was 2060 nM (active).

As to `Nc1ccc(-c2nc3cc(N)ccc3s2)cc1`, the Potency is 259 nM (active).

Consider `COc1ccc(CC(=O)Nc2ccc(-c3nc4ccccc4s3)c(C)c2)cc1`, for which the Potency is 18300 nM (active).

For `Cc1ccc(C(=O)Nc2ccc(C(=O)O)cc2)cc1S(=O)(=O)NCc1ccccc1`, the Potency result was “inactive”.

Consider `Cc1ccc(C(=O)Nc2ccc(C(=O)O)cc2)cc1S(=O)(=O)Nc1ccccc1`, for which the Potency result is “inactive”.

Regarding `Cn1c(N/N=C/c2cc3ccccc3nc2Cl)nc2ccccc21`, the Potency is 14600 nM (active).

Turning to `CCOc1ccc2nc(NC(=O)c3ccoc3C)sc2c1`, the Potency was 130 nM (active).

As to `CCCOc1cccc(C(=O)Nc2ccc(-c3nc4ccccc4s3)c(Cl)c2)c1`, the Potency entry is “inactive”.

As to `Cc1ccccc1C(=O)Nc1cccc(C(=O)Nc2ccccc2C(=O)O)c1`, the Potency is 32600 nM (active).

Regarding `COc1ccc2nc(NC(=O)C3CCN(S(=O)(=O)c4cccnc4)CC3)sc2c1`, the Potency result was “inactive”.

In the case of `CC(C)CC(=O)Nc1cccc(C(=O)Nc2ccccc2C(=O)O)c1`, the Potency was 18300 nM (active).

On to `Cc1ccc(C(=O)O/N=C(\N)c2ccccn2)cc1`, for which the Potency is 7.3 nM (active).

For `O=C(Nc1ccccc1C(=O)O)c1cccc(NC(=O)c2ccccc2Cl)c1`, the Potency was 20600 nM (active).

Regarding `COc1ccc(C(=O)Nc2ccccc2-c2nc3ccccc3s2)c(OC)c1`, the Potency entry is “inactive”.

In the case of `O=C(Nc1ccc(-c2nc3ccccc3s2)cc1)C1=COCCO1`, the Potency is 18.3 nM (active).

`Cc1c(C)c2ccc(OCC(=O)Nc3ccccn3)c(C)c2oc1=O`: the Potency was 8.2 nM (active).

Take `CCOc1ccc(C(=O)Nc2cccc(C(=O)O)c2)cc1Cl`: the Potency is 580 nM (active).

With `O=C(Nc1ccccc1C(=O)O)c1ccc(NC(=O)C2CCCO2)cc1` (stereo not given), the Potency was 20600 nM (active).

As for `O=C(O)c1cccc(NC(=O)c2ccc(COc3ccc(Cl)cc3)cc2)c1`, the Potency was 3660 nM (active).

In the case of `O=C(Nc1ccccc1C(=O)O)c1ccc(NC(=O)C2CC2)cc1`, the Potency is 3660 nM (active).

On to `Nc1ccc(C(=O)Nc2ccccc2C(=O)O)cc1`, for which the Potency was 14600 nM (active).

On to `O=C(O)c1ccc(NC(=O)c2ccccc2NC(=O)c2ccccc2Cl)cc1`, for which the Potency entry was “inactive”.

Consider `Nc1ccc(-c2nc3ccc(C(=O)O)cc3s2)cc1`, for which the Potency is 65.1 nM (active).

As to `CCCC(=O)Nc1nc2ccc(OCC)cc2s1`, the Potency was 3260 nM (active).

As to `Cc1ccc(S(=O)(=O)N2CCN(C(=O)c3ccccc3-c3nc4ccccc4s3)CC2)c(C)c1`, the Potency entry was “inactive”.

`Cc1c(NS(C)(=O)=O)cccc1-c1nc2ccccc2s1`: the Potency is 10300 nM (active).

For `Nc1ccc2nc(-c3ccc(O)cc3)sc2c1`, the Potency was 183 nM (active).

In the case of `Nc1cccc(-c2nc3ccc(N)cc3s2)c1`, the Potency was 116 nM (active).

For `Cc1ccc(C(=O)Nc2cccc(C(=O)O)c2)cc1S(=O)(=O)N1CCCC1`, the Potency is 461 nM (active).

`CN(C)c1cccc(C(=O)Nc2ccc(-c3nc4ccccc4s3)cc2)c1`: the Potency is 819 nM (active).

As to `O=C(O)c1ccc(NC(=O)c2cc(S(=O)(=O)N3CCCCC3)c(Cl)cc2Cl)cc1`, the Potency result is “inactive”.

Regarding `Cc1ccc(C(=O)O/N=C(\N)c2ccccn2)c(Cl)c1`, the Potency is 4.6 nM (active).

With `Cc1ccc(C(=O)Nc2ccccc2C(=O)O)cc1S(=O)(=O)N1CCCCCC1`, the Potency was 1830 nM (active).

The values above are taken from PubChem BioAssay AID602364 (National Center for Advancing Translational Sciences (NCATS), 2012).
